# Laboratory results reported in PubChem BioAssay (Tox21).
# Records with an inconclusive call do not appear. Where a call stands in place of a potency, no number is given. A number with no mark means an inactive call. Activity calls are given as the source filed them. Calls follow the shape of the dose curve; as a rule, active = well fitted cell-killing curve with a large enough effect in the repeat runs; inconclusive = weak or mixed curves, or effect the other way; inactive = flat fitted curve, though single readings scatter.
# Legend:
# [1] = cAMP Responsive Elements (CRE) small molecule antagonists, cell-based qHTS assay: qHTS cell viability counter screen (AID 2060913); also: nearly all actives have a fitted effect of over 40% in size
# Outline: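 Cytotoxicity read in the same wells as the CRE-bla HEK293T antagonist assay: after 3 h compound with 0.25 uM NKH477 final and 2 h beta-lactamase substrate, CellTiter-Glo luminescence measured.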
# [2] = cAMP Responsive Elements (CRE) small molecule agonists, cell-based qHTS assay: qHTS cell viability counter screen (AID 2060914); also: potency is read from the fitted curve at half-maximal effect;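 also: viability read after 3 h of compound exposure; nearly all actives have a fitted effect of over 50% in size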
# Outline: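 CRE-bla HEK 293T cells, plated 18 h at 37 °C, were exposed to compounds for 3 h at 37 °C/5% CO2. Viability was then measured in the same wells by CellTiter-Glo luminescence after 30 min at room temperature.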
SMILES,Potency [1],Potency [2],"viability change, negative = cytotoxic [1]","activity change, negative = cytotoxicity [2]"
Cl/C=C\C[N+]12CN3CN(CN(C3)C1)C2,inactive,inactive,–,–
C#CCN(C)[C@H](C)Cc1ccccc1,inactive,inactive,–,–
O=C(O)CC[N+](=O)[O-],inactive,inactive,–,–
N#Cc1ccccn1,inactive,inactive,–,–
O=c1[nH]c2ccccc2n1C1CCNCC1,inactive,266 nM (active),–,–
C=C1C[C@@H]2[C@H](CC[C@]3(C)C(=O)CC[C@@H]23)[C@@]2(C)C=CC(=O)C=C12,inactive,inactive,–,–
O=C1CCCN1,inactive,inactive,–,–
CC(=O)C=C(C)C,inactive,inactive,–,–
c1ccc(P(c2ccccc2)c2ccccc2)cc1,inactive,inactive,–,–
CC(=O)[O-].CC(=O)[O-].CC(=O)[O-].[Sb+3],–,–,0.272% [at 3.27 µM],-8.91% [at 3.27 µM]
COc1ccc(Cc2nccc3cc(OC)c(OC)cc23)cc1OC,inactive,inactive,–,–
COc1cc(CC(C)N)cc2c1OCO2 (stereo not given),inactive,inactive,–,–
Cc1nc(N(C)C)nc(OC(=O)N(C)C)c1C,inactive,inactive,–,–
CN1[C@@H]2CC[C@H]1CC(O)C2 (stereo not given in full),inactive,inactive,–,–
C#CCOC(C(=O)OCCN(C)C)(c1ccccc1)c1ccccc1,inactive,inactive,–,–
CC(Oc1cccc(Cl)c1)C(=O)O (stereo not given),inactive,inactive,–,–
CCC(C)Br (stereo not given),inactive,inactive,–,–
O=[N+]([O-])c1ccc2ccc3cccc4ccc1c2c34,inactive,inactive,–,–
COC(=O)c1ccccc1S(=O)(=O)NC(=O)Nc1nc(C)nc(OC)n1,inactive,inactive,–,–
CCCBr,inactive,inactive,–,–
